Results filed as inconclusive are left out. Activity calls are given as the source filed them. The call rests on the fitted dose curve; in most records, active means well fitted inhibition curve with a large enough effect; inconclusive means small, poorly fitted or top-dose-only effect; inactive means flat fitted curve, though single readings scatter.
Key:
Test in all cases: qHTS profiling for inhibitors of Plasmodium falciparum proliferation (AID 504749); further: nearly all actives have a fitted effect of over 60% in size
Details in all cases: P. falciparum in erythrocytes, SYBR Green DNA, 72 h; series mostly up to 28.7 µM
CP217 = system: CP217
Method in brief: (§1)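 In a 72 h erythrocytic culture (37 C, humidified, 5% CO2) at 2.5% hematocrit and 0.3% starting parasitemia, compounds were tested; SYBR Green I in detergent lysis buffer stained parasite DNA overnight.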

CP237 = system: CP237
Method in brief: as §1

CP238 = system: CP238
Method in brief: as §1

CP247 = system: CP247
Method in brief: as §1

CP250 = system: CP250
Method in brief: as §1

CP252 = system: CP252
Method in brief: as §1

CP256 = system: CP256
Method in brief: as §1

CP260 = system: CP260
Method in brief: as §1

CP262 = system: CP262
Method in brief: as §1

CP265 = system: CP265
Method in brief: as §1

CP266 = system: CP266
Method in brief: as §1

CP268 = system: CP268
Method in brief: as §1

CP269 = system: CP269
Method in brief: as §1

CP286 = system: CP286
Method in brief: as §1

CP291 = system: CP291
Method in brief: as §1

CP297 = system: CP297
Method in brief: as §1

CP305 = system: CP305
Method in brief: as §1

CP315 = system: CP315
Method in brief: as §1

CP325 = system: CP325
Method in brief: as §1

CP329 = system: CP329
Method in brief: as §1

CP335 = system: CP335
Method in brief: as §1

DFO2036 = system: DFO2036
Method in brief: as §1

DIV14 = system: DIV14
Method in brief: as §1

DIV17 = system: DIV17
Method in brief: as §1

DIV30 = system: DIV30
Method in brief: as §1

Dd2 = system: Dd2
Method in brief: as §1

ECU = system: ECU
Method in brief: as §1

FAB9 = system: FAB9
Method in brief: as §1

GB4 = system: GB4
Method in brief: as §1

HB3 = system: HB3
Method in brief: as §1

ICS = system: ICS
Method in brief: as §1

JCK = system: JCK
Method in brief: as §1

N140 = system: N140
Method in brief: as §1

P93_24 = system: P93_24
Method in brief: as §1

P94_40 = system: P94_40
Method in brief: as §1

PAD = system: PAD
Method in brief: as §1

PC15 = system: PC15
Method in brief: as §1

PC26 = system: PC26
Method in brief: as §1

PC49 = system: PC49
Method in brief: as §1

SC27B = system: SC27B
Method in brief: as §1

TAB109 = system: TAB109
Method in brief: as §1

TAB113 = system: TAB113
Method in brief: as §1

TAB165 = system: TAB165
Method in brief: as §1

W2 = system: W2
Method in brief: as §1

Measured: Potency

C[C@@H](Cc1ccc(O)cc1)NC[C@@H](O)c1cc(O)cc(O)c1
inactive: all assays above
